# High-throughput results (PubChem BioAssay)
# TbPYK inhibitor – inhibitors of Trypanosoma brucei pyruvate kinase; Q57TT1; Potency, µM (highest dose often 76.8 µM), without a hit: at the highest dose activity, negative = inhibition, usual class: inhibitors; TbPYK enzyme, Kinase-Glo Plus ATP luminescence, 45 min; 410,000 compounds, 0.12% hits; further: potency means the concentration at half of the fitted maximal effect; on the % scale 0 is the no-effect control and ±100 the full control effect; nearly all actives have a fitted effect of over 50% in size
#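 Readout: single end-point luminescence (Kinase-Glo Plus, 10 min). Reaction conditions were TbPYK/substrate plus 130 uM ADP, 45 min at RT, pH 7.2 TEA buffer. No-enzyme wells served as controls, and data were normalized before concentration-response fitting.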
# FBPA Giardia inh – inhibitors of Giardia lamblia fructose-1,6-bisphosphate aldolase. purified Giardia FBPA. 290,000 compounds, 0.71% hits. AID 2451. Potency, µM (top dose mostly 59.6 µM), for the others: top-dose activity, negative = inhibition, most hits filed as inhibitors; further: potency means the concentration at half of the fitted maximal effect; on the % scale 0 is the no-effect control and ±100 the full control effect; nearly all actives have a fitted effect of over 55% in size
# Target sequence (A8B2U2 whole entry, looked up): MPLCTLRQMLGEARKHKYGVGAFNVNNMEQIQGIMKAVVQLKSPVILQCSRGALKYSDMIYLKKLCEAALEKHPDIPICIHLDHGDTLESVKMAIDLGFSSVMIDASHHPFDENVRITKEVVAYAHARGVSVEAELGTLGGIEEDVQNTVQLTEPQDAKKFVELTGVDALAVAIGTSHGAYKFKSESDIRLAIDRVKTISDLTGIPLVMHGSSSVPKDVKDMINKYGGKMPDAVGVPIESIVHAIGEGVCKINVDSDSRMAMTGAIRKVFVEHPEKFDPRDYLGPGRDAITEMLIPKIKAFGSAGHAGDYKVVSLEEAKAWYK
#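 Giardia FBPA (40 nM reagent) was preincubated 10 min at RT with compound (up to 57.5 uM final), then substrate plus GAPDH/TPI/NAD/arsenate coupling system with diaphorase/resazurin was added; resorufin fluorescence (525/598 nm) was read after 20 min.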
# LmPK inhibitor – LmPK (Leishmania mexicana) enzyme inhibition; purified LmPK, Kinase-Glo ATP luminescence, 1 h; Potency, µM (doses to about 57.5 µM), without a hit: top-dose activity change, negative = inhibition, most hits filed as inhibitors; 290,000 compounds, 0.37% hits; AID 1721; further: potency means the concentration at half of the fitted maximal effect; on the % scale 0 is the no-effect control and ±100 the full control effect
#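 Kinase-Glo luminescence read after 1 h RT reaction of 0.1 nM LmPK with 0.5 mM PEP and 0.1 mM ADP. Activity scaled between uninhibited and enzyme-free controls.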
# RE007 growth inh – less growth of the S. pombe RE007 Vpr strain. S. pombe RE007 Vpr strain, BacTiter-Glo ATP luminescence, 24 h. AID 651644. Potency, µM (top dose mostly 92.2 µM), without a hit: at the top dose activity change, negative = less growth, actives largely listed as inhibitors. 360,000 compounds, 0.21% hits; active means well fitted falling curve with a large enough effect; inconclusive means small, poorly fitted or top-dose-only effect; inactive means no such curve, though single readings can be large or run the other way; further: potency means the concentration at half of the fitted maximal effect; on the % scale 0 is the no-effect control and ±100 the full control effect; nearly all actives have a fitted effect of over 50% in size
#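 Fission yeast strain RE007, carrying one chromosomally integrated HIV-1 vpr copy, was seeded at OD 0.01 in PMG+AL medium with 23 nL pinned compound. After 24 h at 30 °C and 99% humidity, viability was read by BacTiter-Glo luminescence.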
# Shiga toxin inh – inhibitors of Shiga toxin in Vero cells | Vero cells, Shiga toxin protein synthesis inhibition reporter | inhibition, % at 38.7 µM | 290,000 compounds, 9.2% hits | AID 2315; in the data active means inhibition mostly above about 28%, no sharp cut-off; inactive means mostly below about 43%; further: 0% is about no effect
# Cycloheximide cs – counter-screen for Shiga toxin inhibitors: cycloheximide protein synthesis inhibition | AID 2314 | cell reporter, cycloheximide protein synthesis inhibition counterscreen | max response, % | 300,000 compounds, 12% hits; in the data active means max response mostly above about 13%, no sharp cut-off; inactive means mostly below about 14%; further: read at 38.3 µM for the half of the compounds with a filed dose; 0% is about no effect
# * marks the source's active call; other numbers are inactive results; u = inconclusive; x = not tested or not shown; [ ] = remark or other dose. Many of the other results were omitted from the sample, so hits are more common in it than they were. Unless noted, the call rests on the fitted dose curve; in most records, active means well fitted curve in the direction sought with a large enough effect; inconclusive means small, poorly fitted or top-dose-only effect, or another doubt; inactive means no such curve, though single readings can be large; an effect the other way counts as inactive or inconclusive.
SMILES,TbPYK inhibitor,FBPA Giardia inh,LmPK inhibitor,RE007 growth inh,Shiga toxin inh,Cycloheximide cs
C=CCn1c(SCC(=O)Nc2nnc(C)s2)nnc1C1CC1,2%,x,-8%,2%,-23,16*
CCCCCC1(C)NC(=S)N(c2ccccc2)N1 (stereo not given),-7%,-29%,18%,2%,39,20*
COc1ccc(/C=C2\Sc3ccc(C(=O)NCC4CCCO4)cc3N(C)C2=O)cc1 (stereo not given),-22%,16%,9%,7%,11,12*
CC(=NOC(=O)C1CCCCC1)c1nccs1,0%,x,x,-10%,x,x
CCOc1ccccc1NC(=O)[C@@H](NC(=O)c1ccccc1F)C(C)C,4%,-4%,6%,24%,4,7
COc1ccc(OCc2cc(C(=O)NC(C)c3cnn(C)c3)no2)c(Cl)c1 (stereo not given),2%,x,2%,-1%,47*,38*
COc1ccccc1C(C[N+](=O)[O-])c1c(N)n(C)c(=O)n(C)c1=O (stereo not given),2%,1%,-2%,35µM*,-23,-3
NC(=O)c1c(NC(=O)c2ccccc2F)sc2c1CCCC2,4%,-6%,-1%,-9%,83*,49*
CC1Cc2cc(/C(O)=C3/C(=O)C(=O)N(CCN4CCOCC4)C3c3cccc(Cl)c3)ccc2O1 (stereo not given),0%,7%,9%,3%,66,-1
CC(=O)Oc1cccc(/C=C2\C=C(c3ccc(C)cc3)OC2=O)c1,-24%,2%,2%,-26%,55,17*
COc1cc(/C=N/Nc2ccccc2C(F)(F)F)ccc1O,-15%,-9%,0%,7%,69*,33*
COc1cccc(C(=O)NCCSc2c(-c3ccc(F)cc3)[nH]c3ccccc23)c1OC,-9%,x,x,x,x,x
CCC(=O)Nc1nc2ccc(S(C)(=O)=O)cc2s1,2%,4%,0%,8%,25,14
CC(=O)NNc1cccc(Cl)n1,4%,-1%,-3%,-11%,6,6
COc1ccc2nc(NC(=O)CS(=O)(=O)Cc3ccccc3)sc2c1,7%,4%,1%,7%,-2,3
Cc1cc(C)n(-c2nc3ccccc3[nH]c2=O)n1,0%,0%,2%,20%,13,7
COc1ccc(-n2ncc(C(=O)Nc3ccc4c(c3)OCCO4)c2C2CCN(C(=O)OC(C)(C)C)CC2)cc1,-7%[15.4 µM],x,x,x,x,x
N=C1S/C(=C\c2ccccc2F)C(=O)N1c1ccc(F)cc1,-1%,1%,1%,5%,-12,0
Cc1cccc(NC(=O)CCSc2ccccc2)c1C,-14%,4%,-3%,-4%,19,12*
Cc1c(Cl)cccc1NC(CC(=O)c1ccccc1)C(=O)O (stereo not given),u,5%,-2%,1%,150*,70*
CCCN(Cc1cc2cc(C)ccc2[nH]c1=O)C(=O)c1cccc(Cl)c1,4%,x,x,x,x,x
COc1c(C)c2c(c(O)c1CC=C(C)CCC(=O)OCCN1CCOCC1)C(=O)OC2,1%,-5%,x,x,-1,-3
O=C(O)c1ccccc1C(=O)Nc1ccc(-n2ccc(C(F)(F)F)n2)cc1,8%,2%,-6%,4%,2,-2
O=C(Nc1ccccc1)Nc1ccc(Oc2ncnc3cc(Cl)ccc23)nc1,-2%,3%,0%,1%,-11,-3
Cc1cc(C)n(-c2ccc(C(=O)Oc3ccc4c(c3)OCO4)cc2)n1,-9%,-11%,1%,10%,32*,18*
SMILES,TbPYK inhibitor,FBPA Giardia inh,LmPK inhibitor,RE007 growth inh,Shiga toxin inh,Cycloheximide cs
c1ccc(-n2ncc3c(NCc4cccnc4)ncnc32)cc1,-5%,-3%,6%,2%,67,20*
COc1cccc(-n2nnnc2SCC(=O)NC2CCCC2)c1,-4%,0%,9%,3%,-4,-3
CCOC(=O)N1CCN(C(=O)/C(=C/c2ccc(OC)cc2)NC(=O)c2ccccc2)CC1,-3%,8%,-4%,4%,25,-3
O=C(CN(Cc1ccco1)S(=O)(=O)c1ccccc1)N/N=C/c1cccc(O)c1,-7%,3%,1%,14%,48*,-3
O=C(CC1SC(=O)N(c2ccccc2)C1=O)Nc1ccccc1 (stereo not given),4%,-5%,3%,u,51*,51*
CC(=O)Oc1ccc(N2C(=O)C3C4C=CC(CO)(O4)C3C2=O)cc1 (stereo not given),u,3%,7%,7.9µM*,14,16
CSCCC(NS(=O)(=O)c1ccc2c(c1)oc(=O)n2C)C(=O)N1CCN(c2cccc(Cl)c2)CC1 (stereo not given),-1%,x,x,x,x,x
CCC(=O)Nc1nnc(SCc2cccc(F)c2)s1,2%,6%,0%,9%,32,9
COc1ccc(N=C2C(=Nc3ccc(OC)cc3)N(c3ccc(OC)cc3)C(=S)N2C)cc1,-11%,-20%,-9%,7%,19,-2
CC(C)C[C@H](NC(=O)c1nc[nH]c1C(=O)N[C@@H](CCCCNC(=O)OC(C)(C)C)C(=O)OC(C)(C)C)C(=O)OC(C)(C)C,0%,-22%,4%,-3%,-3,-2
Clc1ccc(Nc2nc3cccnc3s2)cc1,1%,-8%,-1%,-19%,90*,30*
COc1ccccc1NC(=O)COC(=O)c1ccccn1,-3%,0%,4%,-15%,-13,-5
C[C@H](NC(=O)[C@@H](N)Cc1ccc(O)cc1)C(=O)NCC(=O)N[C@H]1CSSC[C@@H](C(=O)O)NC(=O)[C@H](CO)NC(=O)[C@H]([C@@H](C)O)NC(=O)[C@H](Cc2ccccc2)NC(=O)[C@H]([C@@H](C)O)NC(=O)[C@H](CCCCN)NC(=O)[C@@H](Cc2c[nH]c3ccccc23)NC(=O)[C@H](Cc2ccccc2)NC(=O)[C@H](Cc2ccccc2)NC(=O)[C@H](CC(N)=O)NC(=O)[C@H](CCCCN)NC1=O,x,0%,x,x,-10,-4
O=C(NCC(c1cccnc1)N1CCc2ccccc2C1)c1ccc(F)c(F)c1 (stereo not given),-8%,x,x,x,x,x
O=C(NCCOc1ccccc1)C1CCCCC1,0%,-1%,0%,-7%,72*,29*
Cc1ccc(-n2ncc3c(N4CCCCCC4)ncnc32)cc1C,-8%,x,x,x,x,x
COc1cccc([C@@H]2Oc3ccc(OC)cc3C(=O)[C@H]2OC(=O)NC2CCCC2)c1,x,-5%,x,x,x,x
O=C(COC(=O)c1ccc[nH]c1=O)NCCc1ccc(Cl)cc1Cl,2%,5%,-1%,19%,98*,79*
O=C(CSc1nc2ccccc2n1Cc1ccc(F)cc1)N1CCN(c2ccc(F)cc2)CC1,1%,x,x,x,x,x
NC(=O)c1c(NC(=O)c2ccccc2C(=O)O)sc2c1CCCC2,-4%,9%,6%,-19%,-2,1
Cc1[nH]c2ccccc2c1/C=N/NC(N)=S,-4%,-29%,1%,-2%,4,0
O=C(COC(=O)c1cc2ccccc2oc1=O)Nc1ccc(F)cc1F,-1%,5%,-15%,1%,118*,52*
COc1ccc(-c2nc3cccc(C)n3c2NCC2CCCO2)cc1O (stereo not given),3%,u,-2%,0%,46*,8.1*
C(=N\Nc1nc2ccccc2[nH]1)/c1cccc2cccnc12,-3%,-27%,-4%,-8%,79*,47*
CC1C(C#N)=C(N)OC2=C1C(=O)CC(C)(C)C2 (stereo not given),1%,1%,0%,35%,21,1
Cc1ccc(NC(=O)Cn2c(=O)n(CCC(=O)NCCc3ccccc3)c(=O)c3ccccc32)cc1,-2%,x,x,x,x,x
